Laboratory results: article PMC4336329 (PLoS ONE, 2015)
Out of some 310,000 compounds screened, about 14,000 (4.5%) showed an effect of 50% or more. The effect is printed as a negative number. This is one part of a sample in which strong results are shown more often than they occur.

Target: human ether-à-go-go-related gene (hERG) potassium channel (human, UniProt Q12809)
Assay: primary screen, population patch clamp on CHO cells stably expressing hERG; higher = less effect of the substance
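Note: peak tail current of the secondary pulse compared with the same well before compound.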

Sequence of human ether-à-go-go-related gene (hERG) potassium channel (Q12809 whole entry, looked up): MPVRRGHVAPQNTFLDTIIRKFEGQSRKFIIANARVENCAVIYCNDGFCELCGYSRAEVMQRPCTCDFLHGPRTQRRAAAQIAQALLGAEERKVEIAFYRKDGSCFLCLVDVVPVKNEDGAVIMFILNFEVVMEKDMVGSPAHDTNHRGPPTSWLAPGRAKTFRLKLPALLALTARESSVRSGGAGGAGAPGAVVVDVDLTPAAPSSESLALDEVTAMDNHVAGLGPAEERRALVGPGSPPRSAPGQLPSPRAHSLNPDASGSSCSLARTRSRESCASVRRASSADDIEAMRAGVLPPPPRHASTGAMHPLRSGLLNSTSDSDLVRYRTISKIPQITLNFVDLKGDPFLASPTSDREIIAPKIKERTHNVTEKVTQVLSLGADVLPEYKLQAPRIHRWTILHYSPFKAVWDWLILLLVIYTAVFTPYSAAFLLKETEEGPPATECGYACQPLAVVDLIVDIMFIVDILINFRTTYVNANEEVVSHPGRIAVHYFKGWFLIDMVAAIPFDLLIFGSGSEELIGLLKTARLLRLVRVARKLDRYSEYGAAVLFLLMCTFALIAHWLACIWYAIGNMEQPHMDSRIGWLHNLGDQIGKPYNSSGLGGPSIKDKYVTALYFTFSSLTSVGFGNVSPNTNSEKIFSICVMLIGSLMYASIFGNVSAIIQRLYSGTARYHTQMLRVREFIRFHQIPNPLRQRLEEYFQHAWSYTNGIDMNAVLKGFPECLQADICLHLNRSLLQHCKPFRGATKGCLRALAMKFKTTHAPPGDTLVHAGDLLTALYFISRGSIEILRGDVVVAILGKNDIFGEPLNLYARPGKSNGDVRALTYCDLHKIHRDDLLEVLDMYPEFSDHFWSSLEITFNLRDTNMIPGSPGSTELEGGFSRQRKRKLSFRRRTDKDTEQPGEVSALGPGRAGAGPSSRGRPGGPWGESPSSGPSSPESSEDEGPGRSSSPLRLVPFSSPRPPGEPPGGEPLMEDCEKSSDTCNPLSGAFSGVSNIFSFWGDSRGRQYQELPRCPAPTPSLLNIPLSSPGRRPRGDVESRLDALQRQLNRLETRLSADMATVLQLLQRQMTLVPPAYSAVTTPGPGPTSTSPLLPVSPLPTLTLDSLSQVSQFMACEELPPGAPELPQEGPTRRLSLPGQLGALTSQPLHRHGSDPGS

| SMILES | hERG current change (%, negative = inhibition) at 10uM |
| --- | --- |
| CS(=O)(=O)N1CCN(c2ccnc3cc(Cl)ccc23)CC1 | -78.6% |
| COc1ccc(-c2onc(C)c2C)cc1S(=O)(=O)NCCc1ccco1 | -41.8% |
| O=C(NCc1ccccc1F)C1CCCN(c2cnccn2)C1 (stereo not shown) | 13.4% |
| CC(C)n1cc(CN2CCCC(C(=O)Nc3ccccc3Oc3cccnc3)C2)cn1 (stereo not shown) | -42.4% |
| Cn1c(=O)c2c(n(Cc3ccccc3)c1=O)NC(=O)C2CC(=O)O (stereo not shown) | 12.6% |
| O=C(C1=C[C@H](C2CCCCC2)C[C@H](OCc2ccc(CO)cc2)O1)N1CCN(Cc2ccc3c(c2)OCO3)CC1 | -18.3% |
| COc1cc2ncc(S(=O)(=O)c3ccccc3)c(N3CCC4(CC3)OCCO4)c2cc1OC | -80.8% |
| O=CNC1CCCc2c1[nH]c1ccc(Cl)cc21 (stereo not shown) | -9.15% |
| COc1ccccc1NC(=O)COc1ccccc1 | 10.9% |
| COC(=O)c1ccc(COc2ccc(C)c(C)c2)o1 | 12.3% |
| O=C(c1ccc(CS(=O)(=O)c2ccc(Br)cc2)o1)N1CCN(c2ccc(F)cc2)CC1 | 6.91% |
| CN1C(C(=O)NCc2ccccc2)CC2Cn3c(nc4cc5ccccc5cc43)C21 (stereo not shown) | -67.9% |
| OCC1CCCN1C(=S)Nc1ccccc1 (stereo not shown) | 3.84% |
| CCCOc1ccc(OC(=O)Cc2ccc(OC)c(S(=O)(=O)N3CCOCC3)c2)cc1 | -21.7% |
| C=CCNC(=O)NC(=O)COn1nnc2ccc(S(=O)(=O)N(C)C)cc21 | 5.69% |
| Cc1ccccc1CCN1CCCC(CN(C)C(=O)c2ccc3ncccc3c2)C1 (stereo not shown) | -30.3% |
| Cc1ccccc1C(N)c1ccncc1.Cl (stereo not shown) | 2.52% |
| CCc1cc(Cn2nc(-c3ccccc3)cc2C(=O)NCC2CC2)on1 | -51.8% |
| CCOc1ccc(OCCN(C)Cc2ccccc2)cc1.O=C(O)C(=O)O | -45.8% |
| CCOC(=O)C1=C(CN2CCC(C)CC2)NC(=O)NC1c1ccc(Cl)cc1 (stereo not shown) | -37.6% |
| COc1cc(O)c(C(CCN2CCOCC2)c2cc(OC)c(OC)c(OC)c2)c(OC)c1 (stereo not shown) | 8.02% |
| COc1ccc(N2CCOCC2)c(NC(=O)c2cccnc2)c1 | 12.8% |

| SMILES | hERG current change (%, negative = inhibition) at 10uM |
| --- | --- |
| Cc1ccc(S(=O)(=O)NNC(=O)c2csnn2)cc1 | 1.7% |
| COc1cccc(OC)c1OCCCCN1CCCCC1.O=C(O)C(=O)O | -2.55% |
| Br.NS(=O)(=O)c1ccc(Nc2nc(-c3ccccc3)cs2)cc1 | -26% |
| Cc1ccc(C2=NS(=O)(=O)N(C)C(C(=O)Nc3cc(C)n(CC(=O)N4CCCCC4)n3)=C2)cc1 | 10.3% |
| CN=c1sc2ccccc2n1CC(O)c1ccccc1 (stereo not shown) | -21.4% |
| Cc1c(C)c2ccc(OCC(=O)N3CCN(C(=O)C4COc5ccccc5O4)CC3)cc2oc1=O (stereo not shown) | -60.9% |
| O=C(CN1CCOc2ccccc21)NCc1ccco1 | 2.93% |
| CSc1nnc(NC(=O)c2nc(S(=O)(=O)Cc3ccccc3)ncc2Cl)s1 | 0.719% |
| CC(Oc1ccc(F)cc1)C(=O)N(CCC1=CCCCC1)c1c(N)n(Cc2ccccc2)c(=O)[nH]c1=O (stereo not shown) | -52% |
| COc1ccccc1N1CCN(C(=O)CCNS(=O)(=O)c2ccc(Br)s2)CC1 | -31.3% |
| COc1ccc(C(=O)NC2CCN(C(=S)NCc3ccco3)CC2)cc1 | -29.6% |
| Cc1ccc(NC(=O)c2c([N+](=O)[O-])c(C(C)(C)C)nn2C)c(C)c1 | 20.7% |
| Nc1nc(SCc2nc3scc(-c4cccs4)c3c(=O)[nH]2)n[nH]1 | 18.9% |
| OCC1CCCN(C2CCN(Cc3nc(Cc4cccc(C(F)(F)F)c4)no3)CC2)C1 (stereo not shown) | -74.1% |
| COc1ccc(OC)c(S(=O)(=O)N2CCN(c3ccccn3)CC2)c1 | -12.5% |
| Fc1cccc(CN2CCN(c3nc4nonc4nc3NC3CC3)CC2)c1 | -10.3% |
| O=C(NNC1CC(=O)N(c2ccc3c(c2)OCCO3)C1=O)c1ccc(Cl)cc1 (stereo not shown) | 10.1% |
| Cc1nc2cc(C(F)(F)F)ccc2n1C1CCN(Cc2nnnn2Cc2ccc3c(c2)OCO3)CC1 | -54.1% |
| O=C(O)C(=O)O.Oc1ccccc1CN1CCC(C(O)(c2ccccc2)c2ccccc2)CC1 | -68.5% |
| O=C(CN1CCN(Cc2ccc(F)cc2)CC1)Nc1nc2ccccc2s1 | -69.3% |
| CCCOc1ccc2oc(=O)c3c(c2c1)CCCN3C(=O)CN1CCN(c2ncccn2)CC1 | -70.1% |
